Compound activity from PubChem.
HIF-2a inh – HIF-2a inhibition | 786-0 RCC cells HIF-2a reporter, luciferase luminescence, overnight | inhibition, % at 18.8 µM | actives 0.72% (n = 360,000);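 active = inhibition of the luminescence signal of 40% or more relative to plate controls, in a single-dose primary screen at 18.75 µM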
CF NFkB block – blocks PAF-induced NF-kB reporter in cystic fibrosis cells | actives 0.86% (n = 360,000) | inhibition, % at 5 µM | KKLEB NF-kB-GFP reporter, GFP fluorescence overnight;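 active = at least 50% inhibition at 5 µM, scaled per plate between neutral and stimulator controls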;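 also: PAF is a Pseudomonas aeruginosa culture filtrate used as stimulus; plate controls were PAF-stimulated DMSO wells for no effect and unstimulated DMSO wells for full effect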
TROY NFkB inh – TROY signaling inhibition. inhibition, % at 10 µM. Q293 LMP1-TROYcd NF-kB luciferase reporter, 4 h. actives 0.98% (n = 360,000). AID 1347056;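 active = compounds whose plate-normalised and pattern-corrected inhibition of the luciferase reporter signal at the single screening dose is 50% or more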
TWEAK-Fn14 inh – blocks TWEAK-Fn14 interaction in a reporter cell assay; TWEAK-stimulated Fn14 reporter cells, luciferase luminescence, 8 h; inhibition, % at 10 µM; actives 2% (n = 360,000); AID 1159606; in the data active = inhibition above about 50%
KKLEB cytotox – reduces viability of KKLEB cystic fibrosis airway cells | KKLEB CF airway cells viability, ATPlite luminescence, overnight; stronger effect = lower value; cells stimulated with P. aeruginosa culture filtrate | actives 0.36% (n = 360,000) | activity change (cytotoxicity), % at 5 µM;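 active = corrected activity change at or below -50% at 5 µM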
Peg3 prom inh – reduces Peg3 promoter-driven luciferase expression in HeLa; HeLa PEG-Prom luciferase reporter, luminescence, overnight; inhibition, % at 20 µM; actives 1.7% (n = 360,000); AID 588405;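 active = inhibition of at least 50% at 20 µM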
Mdm2-MdmX confirm – Mdm2/MdmX (human) interaction inhibition, confirmed; AID 504601; shares compounds with HIF-2a inh; SaOS-2 split-luciferase Mdm2/MdmX complementation, luminescence; actives 99% (n = 740); inhibition, % at 8 µM;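 active = mean inhibition of the luminescence signal across two replicates at or above 26 percent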
Target sequence (O15151 whole entry, looked up): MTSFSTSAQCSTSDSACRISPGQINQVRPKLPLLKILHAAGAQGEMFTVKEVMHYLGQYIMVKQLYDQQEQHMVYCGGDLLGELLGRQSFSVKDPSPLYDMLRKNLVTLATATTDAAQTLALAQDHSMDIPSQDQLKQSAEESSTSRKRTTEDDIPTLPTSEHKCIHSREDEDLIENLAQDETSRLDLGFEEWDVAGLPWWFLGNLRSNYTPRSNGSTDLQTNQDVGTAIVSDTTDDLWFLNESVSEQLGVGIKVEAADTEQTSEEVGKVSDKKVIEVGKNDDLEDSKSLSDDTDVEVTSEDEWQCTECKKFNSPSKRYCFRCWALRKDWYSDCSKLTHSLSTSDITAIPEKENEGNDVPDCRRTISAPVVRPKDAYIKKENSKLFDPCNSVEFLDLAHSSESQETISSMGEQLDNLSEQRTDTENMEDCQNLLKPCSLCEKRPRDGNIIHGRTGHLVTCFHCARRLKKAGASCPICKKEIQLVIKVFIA
Target sequence (Q00987 whole entry, looked up): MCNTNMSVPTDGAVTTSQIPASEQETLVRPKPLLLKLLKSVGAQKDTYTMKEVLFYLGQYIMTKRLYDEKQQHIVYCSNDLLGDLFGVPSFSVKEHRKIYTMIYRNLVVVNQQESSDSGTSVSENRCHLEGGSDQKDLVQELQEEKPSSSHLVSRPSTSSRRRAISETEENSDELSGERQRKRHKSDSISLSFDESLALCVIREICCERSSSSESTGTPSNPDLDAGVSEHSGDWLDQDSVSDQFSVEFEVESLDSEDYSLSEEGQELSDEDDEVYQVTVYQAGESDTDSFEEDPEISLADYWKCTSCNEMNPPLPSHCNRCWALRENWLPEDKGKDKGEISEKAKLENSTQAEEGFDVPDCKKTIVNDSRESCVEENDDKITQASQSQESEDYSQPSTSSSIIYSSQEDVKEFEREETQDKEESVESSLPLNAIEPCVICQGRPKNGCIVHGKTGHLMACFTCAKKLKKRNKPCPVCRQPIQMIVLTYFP
HIF-2a conf – HIF-2a inhibition, single concentration confirmation; shares compounds with HIF-2a inh; 786-0 RCC cells, HIF-2a luciferase reporter luminescence, overnight; inhibition, % at 18.8 µM; actives 56% (n = 1,800); AID 651580;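 active = mean inhibition across four replicates of at least 40 percent at the single tested concentration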
HIF-1a cs – inhibits HIF-1a reporter, a counter-screen for HIF-2a inhibitors; MiaPaCa-2 HIF-1a luciferase reporter, desferoxamine, overnight; shares compounds with HIF-2a inh; AID 651589; inhibition, % at 18.8 µM; actives 72% (n = 1,800);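 active = mean inhibition of the reporter signal across four replicates at the single tested dose of 50% or more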
* hit, by the source's call; . = no result shown. Rows were chosen to be rich in hits. Some 4% of all compounds tested hit in one or more screens of this group.

SMILES	HIF-2a inh	CF NFkB block	TROY NFkB inh	TWEAK-Fn14 inh	KKLEB cytotox	Peg3 prom inh	HIF-2a conf	HIF-1a cs	others
CCc1[nH]nc2c1C(c1ccc(Br)s1)C(C#N)=C(N)O2 (centres undefined)	41*	8	-16	34	-1	11	9	12
Cc1c(NC(=O)C(C)OC(=O)CCc2c[nH]c3ccccc23)c(=O)n(-c2ccccc2)n1C (centres undefined)	3	16	12	10	-11	-3	.	.
CC(C)C1C(c2ccccc2)N(C)C(c2ccccc2)CC1(O)c1ccccc1 (centres undefined)	53*	17	29	19	-3	34	2	29
Clc1ccc(-c2cccs2)nn1	1	-17	1	8	-9	-18	.	.
C(=N\Nc1nc2ccccc2s1)/c1ccc2c(c1)OCO2	-144	-9	5	36	-10	-220	.	.
Cc1cccc(-c2cc(C(=O)Nc3sc(C)c(C)c3C(N)=O)c3ccccc3n2)c1	-6	-2	30	5	-11	5	.	.
COc1ccccc1-c1cc(C(F)(F)F)nc(S(=O)(=O)CCCC(=O)NCc2ccc(F)cc2)n1	80*	95*	84*	99*	-88*	107*	71*	102*	Mdm2-MdmX confirm=103*
CN(C)c1ccc(/C=N/NC(=O)c2ccc3c(c2)OCO3)cc1	-198	7	-41	0	-1	-104	.	.
O=C(O)c1ccccc1NC(=O)C(Cc1ccccc1)N1C(=O)c2ccccc2C1=O (centres undefined)	42*	-7	-9	-2	4	10	3	-10
O=C1OCCC1Sc1nc2cc(Cl)ccc2n1Cc1ccccc1 (centres undefined)	51*	9	0	-13	-4	10	4	8
CC1CCc2nc(NC(=O)c3ccco3)sc2C1 (centres undefined)	43*	-18	66*	96*	-31	18	72*	88*
CSc1ncccc1C(=O)OCC(=O)N1CCc2ccccc21	-15	6	-53	1	-4	-49	.	.
CN(C)CCCNc1nc2cc(-c3ccsc3)sc2c(=O)n1C	-28	-11	2	-34	0	-4	.	.
Cc1cc(C)c(S(=O)(=O)Nc2ccc(O)cc2)c(C)c1	21	-6	2	6	5	18	.	.
CC1(C)CC(NC(=O)c2cc(Cl)ccc2Cl)CC(C)(C)N1	15	3	1	-14	5	-1	.	.
CCN(CC(=O)Nc1c(F)cccc1F)C(=O)c1cc(S(=O)(=O)N(CC)CC)ccc1N1CCCCC1	48*	-33	1	14	6	40	34	36
CN1/C(=C/C(=O)c2nc(S(C)(=O)=O)ncc2Cl)C(C)(C)c2ccccc21	91*	95*	70*	84*	-47	111*	.	.	Mdm2-MdmX confirm=103*
COc1ccc(NC(=O)COc2ccc(C(=O)OCC(=O)N(C(C)C)C(C)C)cc2OC)cc1	6	18	-32	-20	-4	3	.	.
COc1ccc(OC)c(C(C[N+](=O)[O-])c2c(C)cc3ccccn23)c1 (centres undefined)	44*	19	1	23	-14	37	18	39
C=C1C(=O)[C@]23C[C@H]1CC[C@H]2[C@]1(C)[C@@H](OC(C)=O)CC[C@@](C)(C(=O)OC)[C@H]1C[C@@H]3OC(C)=O	97*	95*	24	85*	-97*	99*	98*	107*
CCc1nnc(NC(=O)Nc2ccccc2OC)s1	-293	15	-62	5	3	-153	.	.
O=C(Nc1ccc(NC(=S)NC(=O)c2ccco2)cc1)c1ccc(Br)cc1	57*	23	37	5	-15	12	64*	12
COc1ccc(Nc2c3c(nc4ccccc24)CCCC3)cc1OC	22	-3	-7	-1	-6	5	.	.
CCc1ccc(NC(=O)c2cnn3ccccc23)cc1	50*	4	53*	93*	-17	37	68*	75*
COc1ccc2cc3c(N)nn(C(=O)c4ccccc4Cl)c3nc2c1	43*	77*	50	82*	-5	10	20	94*	Mdm2-MdmX confirm=99*
SMILES	HIF-2a inh	CF NFkB block	TROY NFkB inh	TWEAK-Fn14 inh	KKLEB cytotox	Peg3 prom inh	HIF-2a conf	HIF-1a cs	others
CCCCC1(Br)C(=O)N(c2ccccc2)N(c2ccccc2)C1=O	-4	-26	1	-1	9	13	.	.
CC(=O)OC1CC2C(C)(C)C(=O)C=CC2(C)C2CCC3(C)C(c4ccoc4)OC(=O)C4OC43C12C (centres undefined)	45*	33	38	22	0	45	42*	59*
O=c1nc(/C=C/c2cc([N+](=O)[O-])ccc2Cl)cc(C(F)(F)F)[nH]1	83*	-4	31	-2	34	20	61*	79*
CCCCCCN1C[C@H](n2cc(-c3ccc(F)cc3)nn2)[C@@H](O)C[C@@H]1c1ccccc1	-14	4	-1	-1	-4	2	.	.
Cc1ccc(NC(=O)[C@H](Cc2c[nH]c3ccccc23)NC(=O)[C@@H]2Cc3ccccc3CN2)c(C)c1	-47	-24	-4	3	-4	-13	.	.	Mdm2-MdmX confirm=98*
COc1ccc(C2(OC)Oc3cc(OC)ccc3C(=O)C2(O)OC)cc1 (centres undefined)	-44	-18	-7	-7	1	-9	.	.
O=C(CN1CCCc2ccccc21)N/N=C/c1c(O)ccc2ccccc12	-30	5	33	40	-3	-23	.	.	Mdm2-MdmX confirm=97*
Cc1ccccc1NC1=C/C(=N\S(=O)(=O)c2cccs2)c2ccccc2C1=O	93*	94*	67*	102*	-93*	102*	.	.	Mdm2-MdmX confirm=103*
CCCCN=C1NN=C(c2ccc(C)c(C)c2)CS1	-260	-5	-18	-8	-2	-149	.	.
Cc1ccc(S(=O)(=O)N2CCCCC2)cc1NC(=O)Cn1ncc(Cl)c(Cl)c1=O	94*	104*	80*	100*	-89*	109*	99*	104*	Mdm2-MdmX confirm=103*
CCC(=O)c1ccc(N2CCN(C(=O)c3ccc(F)cc3)CC2)c(F)c1	13	2	17	-4	0	3	.	.
CCS(=O)(=O)N1CCN(c2ccc([N+](=O)[O-])c(NCc3ccccc3)c2)CC1	12	-7	-16	-7	-5	18	.	.
CC1(c2nnc(-c3ccccc3)o2)CC(c2ccccc2)=NO1 (centres undefined)	-133	-7	-38	-10	10	-58	.	.
